From the supplement of paper PMC10849652
About 8,800 targets were measured; listed, in parts, are those with a hit and a random draw of the rest. About 0.5% of all pairs of compound and target were hits. Values without a mark were called inactive.

Columns and labels:
Assay in all cases: log2 fold change, soluble protein after heating vs DMSO (PISA); higher = thermal stabilisation; K562 lysate, 10 uM; active = over 0.2 and 3.5 SD of the protein, either way, in both replicates (recomputed)
vemurafenib = compound: CCCS(=O)(=O)Nc1ccc(F)c(C(=O)c2c[nH]c3ncc(-c4ccc(Cl)cc4)cc23)c1F [vemurafenib]
Method in brief: (§1)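 The values are log-two fold changes in thermal stability compared with solvent controls and come from duplicates. They were obtained by TMTpro 16plex LC-MS/MS, with channel sums equalised, on the supernatant after 21,000xg for 90 min. That supernatant came from crude K562 extract at 1 mg/mL protein treated with 10 μM compound for 30 min, heated for 3 min across 48°C-58°C, pooled and brought to 0.5% NP-40 at 4°C.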

[1] = compound: CCCS(=O)(=O)Nc1ccc(F)c(C(=O)c2c[nH]c3ncc(Cl)cc23)c1F
Method in brief: as §1

barasertib = compound: CCN(CCCOc1ccc2c(Nc3cc(CC(=O)Nc4cccc(F)c4)[nH]n3)ncnc2c1)CCOP(=O)(O)O [barasertib]
Method in brief: as §1

[2] = compound: CC[C@@H]1C(=O)N(C)c2cnc(Nc3ccc(C(=O)NC4CCN(C)CC4)cc3OC)nc2N1C1CCCC1
Method in brief: as §1

volasertib = compound: CC[C@@H]1C(=O)N(C)c2cnc(Nc3ccc(C(=O)N[C@H]4CC[C@H](N5CCN(CC6CC6)CC5)CC4)cc3OC)nc2N1C(C)C [volasertib]
Method in brief: as §1

[3] = compound: CCn1c(C(=O)N(C2CC2)C2CC2)cc2c3c(ncn3C)c(Nc3cc(C)n(C)n3)nc21
Method in brief: as §1

[4] = compound: CCn1cc(-c2ccnc3[nH]c(-c4cccc(CN(C)C)c4)cc23)c(-c2ccc(NC(=O)N(C)C)cc2)n1
Method in brief: as §1

[5] = compound: CN1CCC(CNc2ccc3ncc(-c4cccc(OC(F)(F)F)c4)n3n2)CC1
Method in brief: as §1

saracatinib = compound: CN1CCN(CCOc2cc(OC3CCOCC3)c3c(Nc4c(Cl)ccc5c4OCO5)ncnc3c2)CC1 [saracatinib]
Method in brief: as §1

sotrastaurin = compound: CN1CCN(c2nc(C3=C(c4c[nH]c5ccccc45)C(=O)NC3=O)c3ccccc3n2)CC1 [sotrastaurin]
Method in brief: as §1

alvocidib = compound: CN1CC[C@H](c2c(O)cc(O)c3c(=O)cc(-c4ccccc4Cl)oc23)[C@H](O)C1 [alvocidib]
Method in brief: as §1

Tubastatin A = compound: CN1CCc2c(c3ccccc3n2Cc2ccc(C(=O)NO)cc2)C1 [Tubastatin A]
Method in brief: as §1

[6] = compound: CNC(=O)C1=CC=CC=C1NC2=NC(=NC=C2Cl)NC3=C(C=C(C=C3)N4CCOCC4)OC
Method in brief: as §1

defactinib = compound: CNC(=O)c1ccc(Nc2ncc(C(F)(F)F)c(NCc3nccnc3N(C)S(C)(=O)=O)n2)cc1 [defactinib]
Method in brief: as §1

[7] = compound: CNc1nc(-c2ccc3c(N)n[nH]c3c2)cc(N2C[C@@H](C(=O)NC3CCCCC3)CC[C@H]2C)n1
Method in brief: as §1

encorafenib = compound: COC(=O)N[C@@H](C)CNc1nccc(-c2cn(C(C)C)nc2-c2cc(Cl)cc(NS(C)(=O)=O)c2F)n1 [encorafenib]
Method in brief: as §1

[8] = compound: COC(=O)[C@H](CCSC)NC(=O)C1=C(C=C(C=C1)NC[C@H](CS)N)C2=CC=CC=C2
Method in brief: as §1

alisertib = compound: COc1cc(Nc2ncc3c(n2)-c2ccc(Cl)cc2C(c2c(F)cccc2OC)=NC3)ccc1C(=O)O [alisertib]
Method in brief: as §1

[9] = compound: COc1cc2nc(-c3cc(F)ccc3O)nc(N[C@@H]3CNC[C@H]3C(C)(C)O)c2cc1OC
Method in brief: as §1

gefitinib = compound: COc1cc2ncnc(Nc3ccc(F)c(Cl)c3)c2cc1OCCCN1CCOCC1 [gefitinib]
Method in brief: as §1

UniProt Q8N0Z6, sequence (Q8N0Z6 whole entry, looked up): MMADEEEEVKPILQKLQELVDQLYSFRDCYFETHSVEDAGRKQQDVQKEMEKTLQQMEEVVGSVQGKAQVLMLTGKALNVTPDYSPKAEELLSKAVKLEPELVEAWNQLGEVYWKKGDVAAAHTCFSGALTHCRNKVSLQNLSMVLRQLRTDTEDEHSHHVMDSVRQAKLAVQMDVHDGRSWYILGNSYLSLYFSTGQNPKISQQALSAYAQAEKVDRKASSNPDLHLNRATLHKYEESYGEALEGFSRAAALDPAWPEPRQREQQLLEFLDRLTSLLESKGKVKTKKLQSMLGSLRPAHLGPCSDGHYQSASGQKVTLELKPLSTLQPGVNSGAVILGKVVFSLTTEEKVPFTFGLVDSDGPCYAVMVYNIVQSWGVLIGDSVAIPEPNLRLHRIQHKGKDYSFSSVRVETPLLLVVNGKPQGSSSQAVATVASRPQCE
UniProt Q9H497, sequence (Q9H497 whole entry, looked up): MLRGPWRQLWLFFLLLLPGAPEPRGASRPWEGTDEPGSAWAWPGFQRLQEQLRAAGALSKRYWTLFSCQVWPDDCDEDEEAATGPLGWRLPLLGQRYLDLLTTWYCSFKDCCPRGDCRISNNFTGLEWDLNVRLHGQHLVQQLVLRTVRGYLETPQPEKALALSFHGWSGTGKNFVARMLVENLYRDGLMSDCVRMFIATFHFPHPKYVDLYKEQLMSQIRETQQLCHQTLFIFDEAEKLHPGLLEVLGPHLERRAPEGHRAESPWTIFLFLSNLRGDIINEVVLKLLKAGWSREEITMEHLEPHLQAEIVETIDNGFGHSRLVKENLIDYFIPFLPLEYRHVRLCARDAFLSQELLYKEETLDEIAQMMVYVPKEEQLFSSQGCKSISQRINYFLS
UniProt P06753, sequence (P06753 whole entry, looked up): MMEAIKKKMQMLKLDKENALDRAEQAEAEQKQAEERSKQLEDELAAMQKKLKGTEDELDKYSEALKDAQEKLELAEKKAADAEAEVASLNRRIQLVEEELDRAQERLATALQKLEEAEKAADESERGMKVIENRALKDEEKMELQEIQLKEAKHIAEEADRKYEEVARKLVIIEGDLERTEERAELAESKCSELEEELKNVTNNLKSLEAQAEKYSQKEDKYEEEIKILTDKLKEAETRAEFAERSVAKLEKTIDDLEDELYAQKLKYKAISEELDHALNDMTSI
UniProt P68371, sequence (P68371 whole entry, looked up): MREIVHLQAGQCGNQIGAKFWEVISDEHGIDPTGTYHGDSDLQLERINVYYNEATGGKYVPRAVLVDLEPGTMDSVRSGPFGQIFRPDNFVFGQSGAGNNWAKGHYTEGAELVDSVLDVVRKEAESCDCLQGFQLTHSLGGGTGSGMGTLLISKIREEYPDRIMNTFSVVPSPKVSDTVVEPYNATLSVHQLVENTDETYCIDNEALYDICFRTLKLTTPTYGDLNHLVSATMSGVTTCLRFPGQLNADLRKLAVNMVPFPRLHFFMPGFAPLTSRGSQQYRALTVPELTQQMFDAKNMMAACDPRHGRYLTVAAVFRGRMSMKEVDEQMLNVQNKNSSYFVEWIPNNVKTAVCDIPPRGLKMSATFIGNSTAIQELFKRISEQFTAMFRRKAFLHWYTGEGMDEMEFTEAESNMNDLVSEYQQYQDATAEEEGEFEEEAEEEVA
UniProt Q5BJF2, sequence (Q5BJF2 whole entry, looked up): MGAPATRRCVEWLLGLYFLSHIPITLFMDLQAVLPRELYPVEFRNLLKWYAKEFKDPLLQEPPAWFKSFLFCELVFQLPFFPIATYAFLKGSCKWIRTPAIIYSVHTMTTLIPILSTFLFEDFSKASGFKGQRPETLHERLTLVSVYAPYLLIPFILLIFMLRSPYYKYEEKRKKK
UniProt Q9BQE3, sequence (Q9BQE3 whole entry, looked up): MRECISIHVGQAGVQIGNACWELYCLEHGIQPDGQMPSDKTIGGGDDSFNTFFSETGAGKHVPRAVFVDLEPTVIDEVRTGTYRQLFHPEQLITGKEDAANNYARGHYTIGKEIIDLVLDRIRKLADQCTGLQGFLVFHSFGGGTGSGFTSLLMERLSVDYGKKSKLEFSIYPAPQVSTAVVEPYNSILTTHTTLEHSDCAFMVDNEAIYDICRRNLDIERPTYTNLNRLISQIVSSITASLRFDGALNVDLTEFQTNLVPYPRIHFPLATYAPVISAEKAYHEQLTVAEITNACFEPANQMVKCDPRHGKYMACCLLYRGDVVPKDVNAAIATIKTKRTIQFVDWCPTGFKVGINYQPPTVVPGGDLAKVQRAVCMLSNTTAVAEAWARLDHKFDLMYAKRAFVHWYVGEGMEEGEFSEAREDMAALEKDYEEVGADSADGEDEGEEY
UniProt Q8IZ69, sequence (Q8IZ69 whole entry, looked up): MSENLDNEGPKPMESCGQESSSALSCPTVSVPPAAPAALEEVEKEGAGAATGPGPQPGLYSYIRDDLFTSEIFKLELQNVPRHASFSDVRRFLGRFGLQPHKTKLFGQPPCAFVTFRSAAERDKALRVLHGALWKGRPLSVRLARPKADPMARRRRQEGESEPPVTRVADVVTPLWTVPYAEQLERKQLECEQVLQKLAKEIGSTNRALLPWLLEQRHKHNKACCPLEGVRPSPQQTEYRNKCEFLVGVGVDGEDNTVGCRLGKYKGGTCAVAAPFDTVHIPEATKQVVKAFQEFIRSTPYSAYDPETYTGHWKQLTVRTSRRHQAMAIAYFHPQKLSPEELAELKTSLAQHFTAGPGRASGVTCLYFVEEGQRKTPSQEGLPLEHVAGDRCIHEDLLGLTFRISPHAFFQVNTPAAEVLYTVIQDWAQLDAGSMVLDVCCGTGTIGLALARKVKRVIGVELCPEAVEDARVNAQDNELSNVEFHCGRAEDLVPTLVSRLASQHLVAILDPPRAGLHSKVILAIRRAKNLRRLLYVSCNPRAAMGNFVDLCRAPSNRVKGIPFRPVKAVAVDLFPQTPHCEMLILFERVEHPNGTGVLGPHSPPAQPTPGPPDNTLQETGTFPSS
UniProt P17480, sequence (P17480 whole entry, looked up): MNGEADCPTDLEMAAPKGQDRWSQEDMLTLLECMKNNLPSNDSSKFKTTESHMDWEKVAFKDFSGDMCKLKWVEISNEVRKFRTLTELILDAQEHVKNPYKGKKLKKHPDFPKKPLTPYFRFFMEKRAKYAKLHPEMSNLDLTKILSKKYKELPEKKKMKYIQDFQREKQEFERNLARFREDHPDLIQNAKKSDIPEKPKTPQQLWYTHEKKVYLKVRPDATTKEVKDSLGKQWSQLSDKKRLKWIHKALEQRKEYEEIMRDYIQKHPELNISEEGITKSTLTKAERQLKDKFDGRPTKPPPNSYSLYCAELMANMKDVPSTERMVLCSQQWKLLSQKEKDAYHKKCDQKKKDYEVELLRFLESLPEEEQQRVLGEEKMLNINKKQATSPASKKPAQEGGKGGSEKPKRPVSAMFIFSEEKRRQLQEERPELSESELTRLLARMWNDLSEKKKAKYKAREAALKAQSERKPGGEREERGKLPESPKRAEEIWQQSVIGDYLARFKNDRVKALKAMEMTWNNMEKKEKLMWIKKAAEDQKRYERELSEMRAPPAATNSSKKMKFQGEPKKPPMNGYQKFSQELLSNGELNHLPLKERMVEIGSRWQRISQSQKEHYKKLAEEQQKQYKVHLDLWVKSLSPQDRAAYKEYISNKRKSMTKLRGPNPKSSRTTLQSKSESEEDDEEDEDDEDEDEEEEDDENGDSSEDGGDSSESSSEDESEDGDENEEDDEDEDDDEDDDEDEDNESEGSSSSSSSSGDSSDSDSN
UniProt Q9UJT0, sequence (Q9UJT0 whole entry, looked up): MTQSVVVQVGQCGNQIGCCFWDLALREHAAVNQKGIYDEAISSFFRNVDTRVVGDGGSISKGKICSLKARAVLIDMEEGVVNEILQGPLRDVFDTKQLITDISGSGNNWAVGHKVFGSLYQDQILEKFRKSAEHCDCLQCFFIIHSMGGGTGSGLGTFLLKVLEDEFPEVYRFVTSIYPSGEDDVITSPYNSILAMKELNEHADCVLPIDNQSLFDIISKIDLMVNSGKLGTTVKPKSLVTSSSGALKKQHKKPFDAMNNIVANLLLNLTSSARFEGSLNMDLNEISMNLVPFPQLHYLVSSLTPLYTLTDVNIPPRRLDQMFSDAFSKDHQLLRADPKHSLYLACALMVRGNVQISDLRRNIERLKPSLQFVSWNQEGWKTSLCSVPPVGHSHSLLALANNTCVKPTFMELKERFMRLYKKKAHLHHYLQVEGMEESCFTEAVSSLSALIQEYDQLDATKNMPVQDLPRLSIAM
UniProt Q12800, sequence (Q12800 whole entry, looked up): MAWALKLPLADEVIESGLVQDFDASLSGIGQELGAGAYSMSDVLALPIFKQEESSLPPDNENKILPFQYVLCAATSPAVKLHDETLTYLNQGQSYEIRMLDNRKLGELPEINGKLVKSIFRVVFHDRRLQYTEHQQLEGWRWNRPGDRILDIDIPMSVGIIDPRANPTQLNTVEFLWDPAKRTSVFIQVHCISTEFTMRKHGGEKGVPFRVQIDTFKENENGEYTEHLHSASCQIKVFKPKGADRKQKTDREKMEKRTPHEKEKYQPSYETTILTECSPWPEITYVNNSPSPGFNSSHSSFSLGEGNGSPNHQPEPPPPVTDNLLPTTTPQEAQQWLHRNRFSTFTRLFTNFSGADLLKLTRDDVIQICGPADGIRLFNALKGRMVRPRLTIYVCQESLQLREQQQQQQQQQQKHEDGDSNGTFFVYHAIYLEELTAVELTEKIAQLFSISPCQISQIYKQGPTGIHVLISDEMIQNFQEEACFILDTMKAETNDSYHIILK
UniProt Q9NYB0, sequence (Q9NYB0 whole entry, looked up): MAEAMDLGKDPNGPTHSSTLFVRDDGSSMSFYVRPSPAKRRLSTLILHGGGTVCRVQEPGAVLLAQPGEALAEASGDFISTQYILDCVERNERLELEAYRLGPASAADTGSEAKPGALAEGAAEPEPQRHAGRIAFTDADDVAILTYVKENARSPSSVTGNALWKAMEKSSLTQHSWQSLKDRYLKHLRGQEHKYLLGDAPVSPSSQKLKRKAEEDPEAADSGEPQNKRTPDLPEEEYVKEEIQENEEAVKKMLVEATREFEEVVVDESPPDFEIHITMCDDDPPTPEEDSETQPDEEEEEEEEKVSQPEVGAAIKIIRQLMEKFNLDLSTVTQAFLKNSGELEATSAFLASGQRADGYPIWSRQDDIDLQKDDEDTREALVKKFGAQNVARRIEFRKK

Row | Target | log2 fold change (vemurafenib) | log2 fold change [1] | log2 fold change (barasertib) | log2 fold change [2] | log2 fold change (volasertib) | log2 fold change [3] | log2 fold change [4] | log2 fold change [5] | log2 fold change (saracatinib) | log2 fold change (sotrastaurin) | log2 fold change (alvocidib) | log2 fold change (Tubastatin A) | log2 fold change [6] | log2 fold change (defactinib) | log2 fold change [7] | log2 fold change (encorafenib) | log2 fold change [8] | log2 fold change (alisertib) | log2 fold change [9] | log2 fold change (gefitinib)
1 | TTC5 (UniProt Q8N0Z6) | 0.016 | 0.017 | -0.014 | -0.03 | -0.014 | 0.018 | -0.111 | 0.054 | 0.005 | 0.007 | -0.006 | -0.092 | -0.017 | -0.017 | -0.02 | -0.021 | 0.057 | -0.036 | -0.01 | 0.091
2 | TIMELESS (UniProt Q9UNS1) | 0.035 | 0.031 | 0.039 | -0.058 | 0.043 | 0.013 | -0.094 | -0.07 | 0.035 | 0 | -0.017 | -0.149 | 0.031 | 0 | -0.039 | 0.039 | 0.105 | -0.011 | 0.049 | 0.017
3 | TUBA1C (UniProt Q9BQE3) | 0.036 | 0.026 | 0.013 | 0.009 | -0.059 | -0.029 | -0.082 | 0.022 | 0.054 | 0.044 | 0 | -0.001 | 0.011 | 0.009 | 0.06 | -0.002 | 0.023 | -0.012 | 0.001 | -0.042
4 | TMEM97 (UniProt Q5BJF2) | 0.076 | -0.027 | 0.037 | 0.028 | 0.099 | -0.048 | -0.327 (active) | 0.173 | 0.002 | -0.08 | -0.081 | 0.114 | -0.016 | -0.021 | 0.091 | -0.008 | -0.042 | -0.026 | 0.014 | -0.017
5 | TRIM44 (UniProt Q96DX7) | -0.085 | 0.095 | 0.066 | -0.075 | -0.014 | 0.003 | 0.146 | -0.031 | 0.023 | 0.044 | 0 | -0.013 | 0.057 | -0.045 | 0.04 | -0.047 | -0.034 | 0.041 | -0.121 | 0.088
6 | TUBB4B (UniProt P68371) | 0.006 | 0.004 | -0.092 | -0.032 | -0.034 | 0.005 | -0.134 | -0.011 | 0.03 | -0.021 | 0.032 | -0.017 | 0.024 | 0.018 | -0.039 | -0.03 | 0.067 | 0.019 | -0.013 | -0.028
7 | TPM3 isoform 2 (UniProt P06753) | -0.052 | -0.024 | -0.016 | -0.07 | 0.007 | 0.026 | 0.196 | -0.179 | -0.009 | 0.025 | 0.03 | 0.033 | -0.012 | 0 | -0.144 | 0 | -0.071 | 0 | -0.024 | 0.059
8 | TOR3A (UniProt Q9H497) | -0.001 | -0.11 | -0.031 | -0.013 | -0.05 | -0.006 | -0.123 | 0.057 | 0.014 | 0.03 | 0.01 | -0.016 | 0.004 | 0.01 | 0.019 | 0.006 | -0.006 | 0.032 | -0.367 | 0.018
9 | TRMT2A (UniProt Q8IZ69) | -0.028 | 0.004 | 0.016 | -0.019 | -0.045 | 0.005 | -0.016 | 0.009 | -0.007 | 0.002 | -0.014 | -0.144 | 0.019 | 0.041 | -0.018 | 0.019 | 0.098 | 0.043 | 0.007 | 0.007
10 | UBTF (UniProt P17480) | -0.024 | 0.002 | 0.011 | -0.291 (active) | -0.011 | 0.002 | 0.038 | -0.067 | 0.042 | 0.023 | 0.026 | -0.135 | -0.008 | 0.007 | 0.004 | -0.002 | 0.073 | 0.055 | -0.018 | 0.045
11 | TERF2IP (UniProt Q9NYB0) | -0.009 | -0.003 | -0.006 | 0.075 | 0.022 | -0.015 | 0.269 (active) | -0.152 | -0.003 | 0.008 | 0.087 | 0.014 | 0.009 | -0.008 | 0.019 | 0 | -0.038 | -0.015 | 0.011 | -0.003
12 | TUBE1 (UniProt Q9UJT0) | 0.036 | 0.012 | 0.03 | 0.112 | -0.005 | 0.028 | 0.257 | -0.082 | 0.089 | 0.043 | 0.06 | -0.001 | 0.062 | 0.107 | -0.027 | 0.036 | -0.108 | 0.052 | -0.009 | -0.005
13 | TCP11L1 (UniProt Q9NUJ3) | -0.078 | 0.014 | 0.038 | 0.045 | -0.054 | 0.009 | -0.244 | 0.097 | -0.007 | 0.009 | -0.098 | -0.006 | 0.029 | 0.023 | -0.064 | 0.006 | -0.064 | -0.022 | 0.032 | -0.001
14 | TTC27 (UniProt Q6P3X3) | 0.015 | 0.007 | 0.028 | -0.07 | -0.074 | 0.015 | -0.085 | -0.058 | 0.055 | 0.051 | 0.012 | -0.148 | -0.049 | 0.023 | -0.007 | 0.028 | 0.057 | 0.027 | 0.012 | 0.02
15 | TRIP13 (UniProt Q15645) | -0.036 | 0 | 0.033 | -0.083 | -0.089 | 0.034 | 0.003 | -0.019 | 0.008 | 0.05 | 0.018 | -0.159 | 0.014 | 0.07 | -0.049 | 0.03 | 0.114 | 0 | 0.014 | -0.036
16 | TFCP2 (UniProt Q12800) | 0.023 | 0.049 | 0.007 | -0.064 | -0.064 | 0.045 | -0.042 | -0.083 | 0.022 | -0.006 | 0.015 | -0.215 | 0.169 | 0.003 | 0.009 | 0.093 | 0.044 | 0.019 | -0.049 | -0.033
